Measured values from PubChem BioAssay AID1159524 (National Center for Advancing Translational Sciences (NCATS), 2015).
In all, about 410,000 compounds went through this assay and about 5,100 (1.2%) were called active. Not shown: some 8% with an inconclusive outcome. Shown is part of a subset that was picked to be rich in actives. Unmarked numbers belong to inactive results. Calls follow the shape of the full dose curve; tested in HEK293T cells.

Test: High Throughput Screening for Foot and Mouth Disease Virus Antivirals; also: read-out not given here; nearly all actives have a fitted effect of over 45% in size
Details: FMDV antiviral cell-based qHTS; series mostly up to 57.9 µM; activity change, negative = inhibition: at the top concentration
% is scaled to controls: 0 for no effect and ±100 for the full control effect; potency is read from the fitted curve at half-maximal effect.

Row | SMILES | activity change, negative = inhibition | Potency
1 | CNc1cc(-c2c(C)noc2C)ncn1 | -0.693% | 
2 | COc1ccccc1CN(C)c1nnnn1-c1ccccc1 | -2.75% | 
3 | COc1ccc(NC(=O)CCN2CCN(CCO)CC2)cc1 | 11.4% | 
4 | Cc1ccn2c(c1)nc(=O)c1cc(S(=O)(=O)N3CCC(C)CC3)ccc12 |  | 11.2 µM (active)
5 | COc1ccc2[nH]cc(CCNc3cc(-c4ccccc4CN(C)C)ncn3)c2c1 | -6.42% | 
6 | COc1cc(=O)n2c(c1C(=O)N(C)Cc1nonc1C)CCN(C(=O)c1ccc(C)cc1C)CC2 | 3.5% | 
7 | Cc1cc(C=O)c(C)n1-c1ccc(NC2CCCCC2)c([N+](=O)[O-])c1 |  | 31.6 µM (active)
8 | Cc1ccc(Cn2cc(CCC(=O)NCc3ccc(OC(C)C)cc3)c3ccccc32)cc1 | -4.93% | 
9 | O=C(NCC1Cc2cc(F)cc(-c3cnccn3)c2O1)C1COc2ccccc2O1 (stereo not drawn) | 19.2% | 
10 | O=C(O)C[C@@H]1NC(=O)[C@H](Cc2ccccc2)NC1=O | -7.83% | 
11 | COc1ccc(CNc2ncncc2-c2ccccc2C)c(OC)c1 | -20.2% | 
12 | CCCn1c(C)cc(C(=O)COC(=O)c2c(C)nn(-c3ccccc3)c2C)c1C |  | 35.5 µM (active)
13 | CC(=O)NC(c1ccccc1)c1nc(-c2ccccc2C)cs1 (stereo not drawn) | -1.87% | 
14 | COc1ccc(C(=O)Nc2ccc(-n3nncc3-c3ccccc3)cc2)cc1OC | 0% | 
15 | Nc1ccc([N+](=O)[O-])cc1 | -19.3% | 
16 | C1CC[C@H]([C@@]23C[C@H](C[C@H]4CCCN[C@H]42)[C@@H]2CCCCN2C3)NC1 | -4.28% | 
17 | O=C1CC(c2nnc(Cc3ccc(Cl)cc3)o2)CN1c1ccccc1 (stereo not drawn) | 1.46% | 
18 | COc1ccccc1N1CCN(CCCNC(=O)c2cnn(-c3ccccc3Cl)c2C2CCN(C(=O)OC(C)(C)C)CC2)CC1 | -17.2% | 
19 | CCc1nc(SCC(=O)Nc2ccccc2OC)n[nH]1 | 13.3% | 
20 | COc1cc2c(cc1O)C(SC)=NC(C)(C)C2 |  | 20 µM (active)
21 | CO[C@H]1[C@H](NC(=O)C(C)C)c2ccccc2C12CCN(Cc1cnc(N(C)C)s1)CC2 | 5.35% | 
22 | Cc1cc2ccccc2n1CCNC(=O)c1ccc(F)cc1 | 23.9% | 
23 | CCn1cc(CN2CCC(C(=O)Nc3cccc(-c4cccc(Cl)c4)c3)CC2)cn1 | -16.3% | 
24 | CCN1CCN(C(c2ccc(C)cc2)c2c(O)cc(C)n(Cc3ccco3)c2=O)CC1 (stereo not drawn) | -29.2% | 
25 | CCc1nc2cccnc2n1-c1ccc(C(=O)O)cc1 | -16.4% | 

Row | SMILES | activity change, negative = inhibition | Potency
26 | CCc1ccc2oc(-c3ccc(C)c(NC(=O)/C=C/c4ccco4)c3)nc2c1 |  | inactive
27 | COc1ccc(CNc2ncncc2-c2ccccc2OC)c(OC)c1 | -28% | 
28 | O=c1c(CN2CCOc3ccc(CN4CCC(Oc5cccnc5)CC4)cc3C2)coc2ccccc12 | -10.3% | 
29 | COC(=O)c1c(OCc2ccc(F)cc2)cc(=O)n2c1CCN(Cc1ccc3cccnc3c1)CC2 | -8.63% | 
30 | CCc1ccccc1N1C(=O)CN(S(=O)(=O)CC)CC1(C)C(=O)NC1CCCCC1 (stereo not drawn) | 0% | 
31 | COc1cccc(C(=O)Nc2ccc(-c3cc(C(F)(F)F)nn3-c3ccccc3)cc2)c1 |  | 12.6 µM (active)
32 | O=C(CSc1nnc(-c2ccco2)n1CC1CCCO1)c1ccccc1 (stereo not drawn) | 7.3% | 
33 | Cc1ccc(-n2c(SCC(=O)c3ccccc3)nc3c([nH]c4ccccc43)c2=O)cc1 | 4.48% | 
34 | Cc1ccc2nc(NC(=O)c3nc(SCc4ccccc4F)ncc3Cl)sc2c1 | -21.4% | 
35 | O=C(CSc1nc(=O)n(Cc2cccnc2)c2c1CCC2)Nc1ccc(F)cc1F | 22.1% | 
36 | CCc1ccc(OCC(=O)N2CCN(CC(=O)Nc3ccccc3Cl)CC2)cc1 | -11.6% | 
37 | NS(=O)(=O)c1ccc(NC(=O)COC(=O)C2(c3ccc(F)cc3)CCCC2)cc1 |  | 17.8 µM (active)
38 | CCCCNC(=O)c1ccc2c(c1)NC(=O)C(C(C)C)N2 (stereo not drawn) | -8.61% | 
39 | CCC(=O)Nc1ccc2nc(SCC(=O)N3CCc4ccccc43)sc2c1 | -19.9% | 
40 | CCCOc1ccc(C(=O)C(CCC(CNCC)C(=O)c2ccc(OCCC)cc2)CNCC)cc1 (stereo not drawn) |  | 28.2 µM (active)
41 | O=C(CN1C(=O)c2ccccc2S1(=O)=O)N1CCc2ccccc21 |  | 0.794 µM (active)
42 | N#Cc1cccc(-c2ccc3ncnc(NCc4cccs4)c3c2)c1 | -17.2% | 
43 | CCN(CCCNC(=O)Cn1ncc2c([nH]c3ccccc32)c1=O)c1cccc(C)c1 | -8.64% | 
44 | CCOC(=O)N1CCC(N2CCOc3ccc(CN4CCC(O)(c5cccnc5)CC4)cc3C2)CC1 | 1.1% | 
45 | Cc1ccc(C(=O)Nc2ccc(OCc3cc(=O)n4c(C)csc4n3)cc2)cc1 | -2.45% | 
46 | Cc1cccc(Cc2c(C)nc3nc(SCc4ccccc4Cl)nn3c2C)c1 | -0.876% | 
47 | COc1ccc(CNC(=O)c2ccc(-c3cccnc3)c3ccoc23)cc1OC |  | 22.4 µM (active)
48 | Cc1c(C(=O)NCC2CCCN(C)C2)cnn1-c1nccc(-c2ccco2)n1 (stereo not drawn) | -4.89% | 
49 | CN(Cc1cn(Cc2ccc(C(F)(F)F)cc2)nn1)C1CN(Cc2cn(Cc3ccc(C(F)(F)F)cc3)nn2)S(=O)(=O)C1 (stereo not drawn) |  | 17.8 µM (active)
50 | CC(=O)c1ccc(NC(=O)CSc2nc(-c3ccccc3F)nc3c2c(=O)n(C)c(=O)n3C)cc1 | -7.87% | 

Row | SMILES | activity change, negative = inhibition | Potency
51 | CCOc1ccccc1N(C)C(=O)c1cc2c(s1)-c1ccccc1OC2 | -12.7% | 
52 | CC1=C(C(=O)OCc2ccccc2)C(c2ccco2)n2ncnc2N1 (stereo not drawn) |  | 28.2 µM (active)
53 | Cc1ccc(-c2nnc(SCc3ccccc3C)o2)cc1 | 66.9% | 
54 | COc1ccccc1-c1ccnc(-n2ncc(C(=O)NCCc3ccncc3)c2C)n1 | 19% | 
55 | Cn1c(=O)c([N+](=O)[O-])c(Oc2ccccc2)c2ccccc21 |  | 28.2 µM (active)
56 | CNC(=O)N1c2ccccc2C=Cc2ccccc21 | -23% | 
57 | Cc1ccc(S(=O)(=O)NCCC(=O)Nc2cccc(S(N)(=O)=O)c2)cc1C | 10.4% | 
58 | C=CCN1CCC2(C)c3cc(O)ccc3CC1[C@@H]2C (stereo partly drawn) | -3.63% | 
59 | c1ccc2c(Nc3ccncc3)nc(-c3ccc4c(c3)OCO4)nc2c1 | -9.03% | 
60 | O=C(CCN1Cc2ccccc2OC(c2ccccc2)C1)N[C@@H]1CS(=O)(=O)C[C@H]1O (stereo partly drawn) | 4.7% | 
61 | CC(C)=CCN1CCC2(CCc3ccccc32)CC1 | -6.05% | 
62 | NCCCNCCCCN(CCCN)/[N+]([O-])=N/O | -17.2% | 
63 | CCOC(=O)c1c(NC(=O)CCl)sc(C(=O)N(CC)CC)c1C |  | 20 µM (active)
64 | CC(=O)c1ccc(NC(=O)CSc2nnc(NC(=O)Nc3ccccc3)s2)cc1 | 27.2% | 
65 | Oc1c(Cl)cc(Cl)c(Cl)c1Cc1c(O)c(Cl)cc(Cl)c1Cl |  | 5.62 µM (active)
66 | CCc1c2c(nc3ccc(O)cc13)-c1cc3c(c(=O)n1C2)COC(=O)[C@]3(O)CC | -11.9% | 
67 | O=C(NCCCc1ccccc1)c1ccc2c(c1)sc1nc(-c3ccc(F)cc3)cn12 | -2% | 
68 | COc1ccc(CN2C(=O)C(NC(=O)c3cccc(C)c3)(C(F)(F)F)N=C2c2ccccc2)cc1 (stereo not drawn) | -15.2% | 
69 | Cc1cc(C)cc(NS(=O)(=O)c2cc3c(cc2C)NC(=O)CO3)c1 | 131% | 
70 | Cc1cc(C(=O)NCC2Cc3cccc(-c4cncnc4)c3O2)c(C)o1 (stereo not drawn) | -7.51% | 
71 | CCCCC/C=C\CC1OC1CCCCCCCC(=O)O (stereo not drawn) | -2.3% [at 0.463 µM] | 
72 | COc1cccc(N2CCN(S(=O)(=O)c3ccc4c(c3)CCCN4C(C)=O)CC2)c1 | -29.2% | 
73 | O=C(NCCc1ccccc1)c1ccc2c(c1)N(Cc1ccccc1)C(=O)c1ccccc1S2(=O)=O | -0.764% | 
74 | COc1ccc2c(c1)CCc1c(C(=O)Nc3cc(C)ccc3O)noc1-2 | 21.7% | 
75 | COCCn1c(SCC(=O)c2cc(C)ccc2C)nc2cc(C(=O)NC3CCCC3)ccc2c1=O | -5.56% | 

Row | SMILES | activity change, negative = inhibition | Potency
76 | Cn1c(SCC(=O)N2CCCc3ccccc32)nc2ccccc2c1=O |  | 12.6 µM (active)
77 | Cc1ccc(SCC(=O)Nc2ccc3oc(-c4ccccc4F)nc3c2)cc1 | -0.835% | 
78 | COc1cc2c(cc1OC)C(Nc1ccc(S(N)(=O)=O)cc1)=NC(C)(C)C2 | 5.48% | 
79 | O=c1oc2ccccc2cc1-c1cn(-c2ccccc2)c(=S)[nH]1 |  | 12.6 µM (active)
80 | CCc1ccc(CNC(=O)c2ccc(CS(=O)c3ccc(Br)cc3)o2)cc1 (stereo not drawn) | 2.27% | 
81 | COc1ccccc1C(=O)Nc1c(C(=O)Nc2ccc(C)cc2)oc2ccccc12 | -7.71% | 
82 | COc1ccc(CCNc2ncnc3sc(C(=O)N4CCCC4)c(C)c23)cc1OC | -6.91% | 
83 | CSc1ccc(C2C(C(=O)Nc3ccccc3)=C(C)Nc3nc4ccccc4n32)cc1 (stereo not drawn) | -22% | 
84 | Cc1ccc(Nc2nc(CSc3nnc(-c4ccncc4)n3-c3ccccc3C)cs2)cc1 |  | 31.6 µM (active)
85 | COc1ccccc1/C=C/C(=O)OCC(=O)NC1CCCCCC1 | 0.416% | 
86 | Cc1cc(Nc2cccc(C(F)(F)F)c2)nc2ccc(NC(=O)c3ccc(=O)[nH]c3)cc12 | -8.82% | 
87 | CC(C)NC[C@H](O)c1ccc2ccccc2c1 | -13.9% | 
88 | Cc1ccc(C(=O)NNC(=O)OC(C)(C)C)c(Cl)c1 | 17.1% | 
89 | N#C/C=C/N1CCN(Cc2ccc3c(c2)OCO3)CC1 | -8.21% | 
90 | O=C(NCc1ccc(F)cc1)C1CCN(C(=O)Nc2ccc(F)cc2)CC1 | -17% | 
91 | CCc1nccn1S(=O)(=O)c1cc(Br)ccc1Br | -7.35% | 
92 | c1ccc(CN2CC[C@@]3(CCCNC3)C2)cc1 | -12.5% | 
93 | O=C(/C=C/Sc1ncn[nH]1)c1ccc(Cl)cc1 |  | 28.2 µM (active)
94 | Cc1ccc(CN2CCC(CNC(=O)c3cnn(-c4ccc(C)cc4)c3C3CCN(C(=O)OC(C)(C)C)CC3)CC2)cc1 | -4.3% | 
95 | OC[C@@H]1CN(Cc2ccncc2)C[C@H](n2cnc3c(N4CCN(c5ccccc5)CC4)ncnc32)O1 |  | 12.6 µM (active)
96 | Cc1ccc(-c2ccnc(-n3ncc(C(=O)N(C)Cc4cccc5ncccc45)c3C3CC3)n2)o1 | -0.786% | 
97 | CCC(C)(C)c1ccc(OCC(=O)N(C)C)c(C(C)(C)CC)c1 |  | 31.6 µM (active)
98 | CS(=O)(=O)N1CCC2(CC1)CN(Cc1ccccc1)C2 | -3.17% | 
